COUP-TFII inh: inhibitors of human COUP-TFII (NR2F2); inhibition, % at 8.6 µM; HEK293T NGFI-A luciferase reporter, luminescence; actives 0.7% (n = 370,000);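 active = inhibition above a per-plate cutoff, mean inhibition of test wells between control levels plus 3 SD, cut at about 38% in these data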;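 note: cells cotransfected with COUP-TFII expression vector driving the NGFI-A reporter; 0% = median of COUP-TF2 test wells and 100% = reporter-only cells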
Target sequence (P24468 whole entry, looked up): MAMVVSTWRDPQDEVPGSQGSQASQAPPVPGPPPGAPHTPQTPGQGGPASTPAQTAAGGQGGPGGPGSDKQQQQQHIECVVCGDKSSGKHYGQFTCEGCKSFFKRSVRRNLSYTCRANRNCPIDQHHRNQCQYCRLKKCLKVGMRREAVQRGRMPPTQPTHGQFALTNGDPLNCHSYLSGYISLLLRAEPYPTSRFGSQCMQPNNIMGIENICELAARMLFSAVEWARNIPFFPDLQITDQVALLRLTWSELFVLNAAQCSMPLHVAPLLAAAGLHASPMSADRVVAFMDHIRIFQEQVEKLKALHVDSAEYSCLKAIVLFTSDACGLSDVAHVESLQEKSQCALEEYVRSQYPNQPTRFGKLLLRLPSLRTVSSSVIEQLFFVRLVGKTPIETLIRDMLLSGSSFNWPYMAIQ
SRC2 inh: inhibits human steroid receptor coactivator 2 | HEK293 GAL4-SRC2 luciferase reporter, luminescence | actives 0.17% (n = 370,000) | AID 651957 | inhibition, % at 9 µM;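 active = inhibition above the mean inhibition of all tested compounds plus 3 SD, set per campaign, cut at about 52% in these data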;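 note: 0% = DMSO treated cells and 100% = cells given Gossypol at 36 µM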
NCOA3 inh: human NCOA3 inhibition. inhibition, % at 3.6 µM. HEK293 GAL4-SRC3 luciferase reporter, luminescence. Q9Y6Q9. actives 0.17% (n = 360,000);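 active = inhibition above a per-campaign cutoff, the mean of all compounds plus 3 SD, cut at about 60% in these data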;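 note: 0% = DMSO-treated cells and 100% = gossypol-treated cells at 36 µM; higher means less SRC3-driven luciferase light from the GAL4 reporter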
SRC1 inh: human NCOA1 inhibition; Q15788; HEK293 GAL4-SRC1 luciferase reporter, luminescence; inhibition, % at 3.6 µM; actives 0.12% (n = 360,000);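 active = inhibition above the campaign mean plus 3 SD, with each screening campaign given its own cutoff, cut at about 60% in these data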;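 note: 0% = DMSO treated cells and 100% = gossypol at 36 µM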
NR5A2 inv ag: NR5A2 inverse agonism in reporter assay. O00482. HEK293T StAR-luciferase reporter, LRH-1 transfected, 24 h. actives 0.13% (n = 360,000). inhibition, % at 3.6 µM;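 active = inhibition above the mean inhibition of all tested compounds plus 3 SD, cut at about 73% in these data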;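 note: 0% = DMSO wells and 100% = reporter-only cells lacking LRH-1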
VP16 Luc counter: counter-screen for COUP-TFII antagonists: inhibitors of VP16; inhibition, % at 8.5 µM; AID 687007; shares compounds with COUP-TFII inh; HEK293 Gal4-VP16 luciferase reporter, luminescence; actives 25% (n = 2,500); in the data active = inhibition above about 13%
NR2F2 inh conf: COUP-TFII (NR2F2) inhibition, confirmation assay; HEK293 NGFI-A luciferase reporter, luminescence; inhibition, % at 8.5 µM; shares compounds with COUP-TFII inh; actives 45% (n = 2,500);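 active = mean inhibition over three repeats above a set limit taken from the earlier primary screen, cut at about 38% in these data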;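 note: 100% = cells given the luciferase reporter alone without the COUP-TF2 vector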
The depositor's hits bear a star; / = no result shown. Shown are actives, neighbours in structure and some others; about 0.81% of the full set was active somewhere.

SMILES	COUP-TFII inh	SRC2 inh	NCOA3 inh	SRC1 inh	NR5A2 inv ag	VP16 Luc counter	NR2F2 inh conf
Cc1ccc(NC(=O)C2CCN(S(=O)(=O)c3ccc4c(c3)CC(C)N4C(=O)C3CCC3)CC2)nc1 (centres undefined)	45*	-20	-5	23	18	-1	27
COC(=O)Nc1cc(C)nc2ccccc12	-3	-10	13	5	17	/	/
NS(=O)(=O)c1ccc(Oc2ccc(S(N)(=O)=O)cc2)cc1	8	7	-8	3	-6	/	/
Cc1ccnc(Nc2nc(-c3sc(C)nc3C)cs2)c1	70*	19	-16	-33	-79	-139	44*
O=C(OCCCN1CCC2(CCC(c3ccccc3)CC2)C1=O)c1ccccc1 (centres undefined)	8	-5	/	/	/	/	/
CCn1c(SCC(=O)Nc2ccc(C(=O)OC)cc2)nnc1-c1cccc(Cl)c1	10	-13	/	/	/	/	/
C=CCN(CC#Cc1ccc(OC)cc1)CC=C	-14	-17	/	/	/	/	/
COc1ccc(C(=O)Nc2ccc(Cl)c(S(=O)(=O)N3CCOCC3)c2)cc1	59*	20	20	31	21	-6	25
c1ccc(-c2cccc3[nH]cc(-c4ccccc4)c23)cc1	-6	-12	/	/	/	/	/
c1ccc2c(c1)[nH]c1c(N3CCSCC3)ncnc12	26	28	7	11	32	/	/
O=C(c1ccc(Br)cn1)N1CCC(Oc2cccnc2)CC1	2	4	/	/	/	/	/
COc1ccc(CN2C/C(=C/c3ccccc3)N3C(=O)C[C@@H](c4ccc5ccccc5c4)N=C23)c(OC)c1	8	17	/	/	/	/	/
CCN(CC)c1ccc(/C=C/c2cccc[n+]2C)c(OC)c1	78*	4	61	58	82*	19*	74*
O=C(CCCc1ccccc1)c1ccc2c(c1)OCCO2	85*	75*	70*	71*	67	49*	90*
Cc1nc(Nc2ncc(C(=O)Nc3c(C)cccc3Cl)s2)cc(N2CCN(CCO)CC2)n1	39*	-7	/	/	/	3	18
O=C(NCCNc1ccnc2cc(Cl)ccc12)c1ccccc1F	55*	16	-4	19	20	-8	36
COc1ccc(-c2csc(C(C)(O)c3cccc(OC)c3)n2)cc1 (centres undefined)	36	29	5	-23	15	/	/
COC(=O)[C@H]1[C@@H](O)[C@@]2(O)c3c(OC)cc(OC)cc3O[C@@]2(c2ccc(OC)cc2)[C@@H]1c1ccc(F)cc1	84*	62*	/	/	/	5	65*
O=C(Nc1nc2cc3c(cc2s1)OCCO3)c1cccs1	42*	24	-54	-48	-108	-120	-107
O=C(CC1CCCC1)N1CC[C@H]2[C@H](CCCN2Cc2cc(F)cc(F)c2)C1	-1	-27	/	/	/	/	/
COc1ccc(-c2cc3nc(C)n(N)c(=O)c3s2)cc1	66*	71*	70*	58	28	60*	77*
CCOC(=O)N1CCN(C(=O)C[C@H]2C[C@@]3(C(=O)OC)C(=C[C@H](C(C)C)O[C@@H]3C3CC3)N(Cc3ccc4c(c3)OCO4)C2=O)CC1	-8	6	/	/	/	/	/
CCCCCC[C@@H](CN(CCCC)S(C)(=O)=O)c1ccccc1	0	2	/	/	/	/	/
CN(CCOc1ccc(Cl)cc1)C(=O)c1cccc(S(=O)(=O)N2CCN(c3ccccc3)CC2)c1	59*	30	4	15	31	6	44*
O=C(Cc1c(Cl)cccc1Cl)Nc1ccncc1Cl	6	2	14	12	24	/	/
SMILES	COUP-TFII inh	SRC2 inh	NCOA3 inh	SRC1 inh	NR5A2 inv ag	VP16 Luc counter	NR2F2 inh conf
Cc1cc(C)nc(/N=C(\N)Nc2ccc(OCc3ccccc3)cc2)n1	47*	2	20	-14	34	4	27
Cc1nc2ccccc2n1Cc1ccc(Cl)cc1	61*	27	13	-14	47	1	39*
CCOC(=O)C1CCCCN1C(=O)CCc1c(C)nc2cc(-c3ccccc3)nn2c1C (centres undefined)	52*	70*	21	-2	0	-13	20
O=C(Nc1ccc(S(=O)(=O)NCc2cccnc2)cc1)c1ccccc1Cl	40*	16	22	15	25	6	28
Cc1ccc(-n2c(SCC(=O)c3ccc(-c4ccccc4)cc3)nnc2-c2ccc(C(C)(C)C)cc2)cc1	10	-11	/	/	/	/	/
NC(=S)N/N=C1\CCSc2ccc(Cl)cc21	37*	14	34	29	23	-1	33
NC(=O)c1cccc(-c2cnc(N)c(C(=O)c3cccnc3)n2)c1	/	/	63*	75*	63	/	/
O=C(COC(=O)CCC(=O)c1ccc(F)cc1)Nc1cccc(S(=O)(=O)N2CCOCC2)c1	6	-1	7	-5	11	/	/
O=C(CSc1nnc(-c2ccccc2)n1-c1ccccc1)NN=Cc1ccc(-c2ccccc2)cc1	2	4	/	/	/	/	/
COc1cc(N(C)C)ccc1C=c1c2ccccc2n2c1cc(-c1ccccc1)[n+]2C	67*	-54	63*	23	69	9	73*
Cc1ccc(C)c(S(=O)(=O)NCc2ccncc2)c1	43*	28	11	1	11	-3	17
Cc1ccc2[nH]c(C)c(/C=C/c3cc[n+](C)cc3)c2c1	41*	-10	16	13	54	5	20
COc1ccc(C2OCCNC3C2C(=O)N(Cc2ccc(OC)cc2OC)C3Cc2ccccc2)cc1 (centres undefined)	8	/	/	/	/	/	/
COc1ccc(C(C)=O)cc1CSc1nnc(C)s1	-9	-21	-1	-12	13	/	/
Cc1ccc(-c2cc(N)n(Cc3ccc(Cl)cc3)n2)cc1	48*	-21	0	-5	38	-19	21
O=c1c2ccccc2nc(/C=C/c2cccnc2)n1CCc1ccccc1	44*	6	23	23	23	-6	4
Cn1c(SCC(=O)NCCc2ccccc2)ncc(C(=O)Nc2ccccc2)c1=O	54*	14	8	2	28	4	1
COc1ccc(C(C)=O)cc1CSc1nnc(Nc2ccccc2)s1	50*	9	38	7	23	3	36
COc1cccc(N2CCN(CC(=O)NCc3ccco3)CC2)c1	-11	-15	/	/	/	/	/
